system: GRK1; conditions: concentration: 1 μM, replicates: in singlicate; n = 1
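Also: KINOMEscan kinase panel screen.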

SMILES | %Inh [%]
OCCCNc1nccc(-c2c(-c3cccc(C(F)(F)F)c3)nn3cc(C(F)(F)F)ccc23)n1 [GW630813] | 100
COc1cc(Nc2nccc(N3CCC(NC(=O)C4COc5ccccc5O4)C3)n2)cc(OC)c1OC (stereo not shown) [GSK1379761] | 0
CCc1ccc(-c2ccc3c(c2)-c2nn(C)cc2S(=O)(=O)N3C)cc1 | 12
COc1cc(Nc2nccc(N3CCC(NC(=O)C(C)c4ccc(Cl)cc4)C3)n2)cc(OC)c1OC (stereo not shown) [GSK1379757] | 0
CCS(=O)c1ccc(-c2coc3ccc(-c4nnc(C)o4)cc23)cc1 (stereo not shown) | 5
O=C1NC(=O)C(c2ccccc2)=C1Nc1cccc(O)c1 [SB-390534] | 13
COc1cccc(-n2cnc3c(N)ncnc32)c1 [SKF-97416] | 24
COc1cc2ncn(-c3cc(OCc4ccncc4)c(C(N)=O)s3)c2cc1OC [GSK336313] | 0
COC(=O)c1c(-c2ccccc2)c2cc(Br)ccc2c(=O)n1Cc1ccc(S(C)(=O)=O)cc1 | 0
Nc1ncnc2c1ncn2-c1cccc(F)c1 [SKF-97560] | 10
Nc1n[nH]c2nnc(-c3ccccc3)c(-c3ccccc3)c12 [GW554060] | 0
Cc1ccc(-c2ccc3c(ccc4sc5c(c43)NC[C@@H](C)N=C5N(C)C)n2)cn1 | 0
COc1cc2ncn(-c3cc(OCc4ccc(S(C)(=O)=O)cc4)c(C(N)=O)s3)c2cc1OC [GW869979] | 10
Cl.NS(=O)(=O)c1cccc(Nc2cc(-c3ccc(F)cc3)n[nH]2)c1 [GW824645] | 23
COc1cccc(C2=C(N(C)c3ccccc3)C(=O)NC2=O)c1 [SB-334865] | 5
CCn1c(-c2ccoc2)nc2cnccc21 [SB-733887] | 0
COc1cc2nccc(Nc3cccc(Oc4ccccc4)c3)c2cc1OC.Cl [GW284543] | 0
CCC(=O)c1c(-c2ccccc2)c2cc(Cl)ccc2c(=O)n1Cc1cc(S(C)(=O)=O)n(CC(N)=O)n1 | 24
CCn1c(-c2nonc2N)nc2ccccc21 [SB-693162/GW549034] | 46
CN(C)c1cc(-c2ccc3c(N)n[nH]c3c2)nc(N)n1 [GSK2219329] | 0
Cc1ccccc1COc1cc(-n2cnc3cc(Cl)ccc32)sc1C(N)=O [GW813349] | 13
Cl.c1ccc(Cn2cnc3cc(Nc4ncnc5ccccc45)ccc32)cc1 [GW272142] | 0
Nc1ncnc2c1ncn2-c1cccc2ccccc12 [SKF-97184] | 31
COc1ccc(CNC(=O)NC2CCN(c3ccnc(Nc4ccc(F)cc4)n3)C2)cc1 (stereo not shown) [GSK1379706] | 5

system: T1, GRK2; conditions: concentration: 1 μM, replicates: in singlicate; n = 1
T1 construct: gene ADRBK1

SMILES | %Inh [%]
C[C@@H]1CC[C@H](C(=O)NC2CCCCC2)CN1c1cc(-c2ccc3c(N)n[nH]c3c2)nc(N)n1 [GSK2291363] | 0
Cc1nc(N(C)[C@H]2CN(C(=O)CC#N)CC[C@H]2C)c2cc[nH]c2n1 | 0
Nc1nccc2scc(-c3ccc4c(c3)CCN4C(=O)Cc3ccccc3)c12 [GSK2576924] | 4
COc1cc(OC)cc(-c2cc3cnc(N)nc3nc2NC(=O)NC(C)(C)C)c1 | 0
O=C(Nc1n[nH]c2cc(-c3ccccc3F)ccc12)C1CC1 [SB-733371] | 0
CCCNC(=O)Nc1ccc(Oc2ncnc3ccn(C)c23)cc1 | 40
COc1cc2ncn(-c3cc(OCc4ccncc4Br)c(C(N)=O)s3)c2cc1OC [GW854278] | 5
Cc1nn2c(=O)cc(N3CCOCC3)nc2n1Cc1cccc(Cl)c1Cl [GSK2342769] | 0
Cc1c(Cn2c(C)nn3c(=O)cc(N4CCO[C@H](C)C4)nc23)cccc1C(F)(F)F [GSK2373690] | 0
COc1cc2nccc(Nc3ccc(OCc4ccc(NC(C)=O)cc4)cc3)c2cc1OC.Cl [GW440135] | 0
Cc1cccc(-c2nc(Nc3ccc4c(cnn4C)c3)c3ccccc3n2)n1 [GW876731] | 16
CCCC(=O)Nc1n[nH]c2ncc(-c3cccc4ccccc34)cc12 [SB-642057] | 0
FC(F)(F)c1ccc(-c2ncn(CCCN3CCOCC3)c2-c2ccncc2)cc1 [SB-217780] | 5
OCCCNc1nccc(-c2c(-c3cccc(C(F)(F)F)c3)nn3cc(C(F)(F)F)ccc23)n1 [GW630813] | 0
COc1cc(Nc2nccc(N3CCC(NC(=O)C4COc5ccccc5O4)C3)n2)cc(OC)c1OC (stereo not shown) [GSK1379761] | 0
CCc1ccc(-c2ccc3c(c2)-c2nn(C)cc2S(=O)(=O)N3C)cc1 | 0
COc1cc(Nc2nccc(N3CCC(NC(=O)C(C)c4ccc(Cl)cc4)C3)n2)cc(OC)c1OC (stereo not shown) [GSK1379757] | 0
CCS(=O)c1ccc(-c2coc3ccc(-c4nnc(C)o4)cc23)cc1 (stereo not shown) | 0
O=C1NC(=O)C(c2ccccc2)=C1Nc1cccc(O)c1 [SB-390534] | 0

SMILES | %Inh [%]
COc1cccc(-n2cnc3c(N)ncnc32)c1 [SKF-97416] | 0
COc1cc2ncn(-c3cc(OCc4ccncc4)c(C(N)=O)s3)c2cc1OC [GSK336313] | 0
COC(=O)c1c(-c2ccccc2)c2cc(Br)ccc2c(=O)n1Cc1ccc(S(C)(=O)=O)cc1 | 14
Nc1ncnc2c1ncn2-c1cccc(F)c1 [SKF-97560] | 61
Nc1n[nH]c2nnc(-c3ccccc3)c(-c3ccccc3)c12 [GW554060] | 0
Cc1ccc(-c2ccc3c(ccc4sc5c(c43)NC[C@@H](C)N=C5N(C)C)n2)cn1 | 0
COc1cc2ncn(-c3cc(OCc4ccc(S(C)(=O)=O)cc4)c(C(N)=O)s3)c2cc1OC [GW869979] | 45
Cl.NS(=O)(=O)c1cccc(Nc2cc(-c3ccc(F)cc3)n[nH]2)c1 [GW824645] | 0
COc1cccc(C2=C(N(C)c3ccccc3)C(=O)NC2=O)c1 [SB-334865] | 0
CCn1c(-c2ccoc2)nc2cnccc21 [SB-733887] | 0
COc1cc2nccc(Nc3cccc(Oc4ccccc4)c3)c2cc1OC.Cl [GW284543] | 28
CCC(=O)c1c(-c2ccccc2)c2cc(Cl)ccc2c(=O)n1Cc1cc(S(C)(=O)=O)n(CC(N)=O)n1 | 0
CCn1c(-c2nonc2N)nc2ccccc21 [SB-693162/GW549034] | 0
CN(C)c1cc(-c2ccc3c(N)n[nH]c3c2)nc(N)n1 [GSK2219329] | 0
Cc1ccccc1COc1cc(-n2cnc3cc(Cl)ccc32)sc1C(N)=O [GW813349] | 0
Cl.c1ccc(Cn2cnc3cc(Nc4ncnc5ccccc45)ccc32)cc1 [GW272142] | 0
Nc1ncnc2c1ncn2-c1cccc2ccccc12 [SKF-97184] | 0
COc1ccc(CNC(=O)NC2CCN(c3ccnc(Nc4ccc(F)cc4)n3)C2)cc1 (stereo not shown) [GSK1379706] | 0

Source: publication PMC5540273 (PLoS ONE, 2017)
